Test results: PubChem BioAssay (NCI)
Several values for one entry are separate records, joined by “and”; a condition that tells them apart may be missing. Identical values can stand only once. This is part of a sample that, as a whole, favours compounds with a hit. Of some 83,000 tested, about 20% had one in any assay.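 Growth was measured after 48 h exposure to one concentration of compound in 96-well plates. Values under 10 count as active.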 Activity calls are given as the source filed them.

Each compound was assayed on MDA-MB-468 breast (assay: NCI-60 one-dose screen, 48 h (100 = growth as untreated, 0 = no growth, -100 = all killed)). Conditions: 10 µM unless noted.

Structure (SMILES) | growth
O=C(CCCSc1nc(-c2ccccc2)cc(-c2ccc(Cl)cc2)n1)NO | -43.9% (active)
COc1ccc(C(C)c2cc(OC)c(OC)c(OC)c2)cc1 (stereo not given) | 41.6% (inactive)
COc1cc(OC)cc(-c2ccc(-c3ccc(C(=N)N)cn3)o2)c1 | -69.9% (active)
COc1ccc(-c2cnc(-c3ccncc3-c3cccc(OC)c3)o2)cc1 | 31.8% (inactive)
CCCC1Cc2cc(-n3nc(C)c4c3CC(C)(C)CC4=O)cc(NC3CCC(O)CC3)c2C(=O)N1 (stereo not given) | -8.54% (active)
COc1ccc(CNCCCN2C(=O)c3ccc4c5c(ccc(c35)C2=O)C(=O)N(CCCNCc2ccc(OC)c(OC)c2OC)C4=O)c(OC)c1OC | -94.8% (active)
CCCCCCCCCCCCCCCCC(=O)O | 102% (inactive)
O=c1cc(C2NNC(=S)N2)c2ccc3ccccc3c2o1 (stereo not given) | 128% (inactive)
COc1cc(C(=O)N/N=C/c2cccc([N+](=O)[O-])c2)cc(OC)c1OC | 6.95% (active)
C#CCN(C)Cc1ccccc1 | 96.1% (inactive) and 122% (inactive)
COc1ccc(C2CC(c3cc(OC)c(OC)c(OC)c3)=NN2c2ccc(S(N)(=O)=O)cc2)cc1 (stereo not given) | 71% (inactive)
Cc1ccc(C=C2C(Cl)=C(Cl)C(Cl)=C2Cl)cc1 | -59.4% (active)
Cn1c2c(cc(S(=O)(=O)c3ccccc3)c1=O)CCc1c-2cnn1-c1ccc(Cl)cc1 | -43% (active)
Cc1c(C(N)=O)sc2nc(SCC(=O)Nc3ccc(Cl)cc3)n(-c3ccccc3)c(=O)c12 | 106% (inactive)
COc1cc(NCCCCCCCNC(C)C)c2nccc(C)c2c1 | 9.01% (active) and 13.7% (inactive)
CN1CCN(CCOc2ccc(-c3cnc4c(-c5cccc(F)c5F)cnn4c3)cc2)CC1 | 94.8% (inactive)
COc1cccc(Sc2ccc([N+](=O)[O-])c3no[n+]([O-])c23)c1 | 69.9% (inactive)
CC(C)(C)N1CCC1C(N)=O (stereo not given) | 108% (inactive)
COc1ccc2oc(-c3ccc(Cl)cc3)c(N3CCN(C)CC3)c2c1 | -53.5% (active)
NS(=O)(=O)c1ccc(NCC(=O)Nc2ccc(-c3nc4ccccc4s3)cc2)cc1 | 4.26% (active)

Structure (SMILES) | growth
COc1ccc2c(Nc3ccc(NS(C)(=O)=O)cc3)c3ccccc3nc2c1 | -59.5% (active)
COc1ccc(-c2csc(NC(=O)CSc3nc(-c4ccccc4)cc(=O)[nH]3)n2)cc1 | 14.9% (inactive)
COc1c2ccccc2c(OC)c2[nH]c(=O)ccc12 | 60.9% (inactive)
CCOCCNc1ccc(S(=O)(=O)c2ccc(N)cc2)cc1N | 95.9% (inactive)
Cc1cc(=O)n(-c2ccc(F)cc2)[nH]1 | 113% (inactive)
O=C1CCCN1C1CCN2CCCc3cccc1c32 (stereo not given) | 118% (inactive)
CCN(CC)CCOc1cccc2c1C(=O)c1cccc(OCCN(CC)CC)c1C2=O | 8.32% (active)
CC(C)C1CCC(C)C(C2(C#N)C(N)=NC(N)=C2C#N)C1=O (stereo not given) | 107% (inactive)
Cn1cc(-c2csc(-c3cn(CCN)c4ccccc34)n2)c2cccnc21 | 23.2% (inactive)
CCCCOc1ncnc2nc[nH]c12 | 98.5% (inactive)
CCN(CC)c1ccc(C(=N)c2ccc(N(CC)CC)cc2)cc1 | -24.8% (active)
O=C1Nc2c(ccc(Cl)c2Cl)/C1=C\c1cc(C(F)(F)F)cc(C(F)(F)F)c1 | 7.18% (active)
C/C(=C(\c1ccc(OCCN2CCCCCC2)cc1)c1ccc(OC(=O)Cc2ccccc2)cc1)c1ccc(Cl)cc1 | -4.03% (active)
COc1ccc(-c2c(N)n[nH]c2-c2cc3c(c(OC)c2OC)OCO3)cc1 | 104% (inactive)
Cc1ccc(-c2cn(C/C=C3\C=CN(S(=O)(=O)c4ccccc4)CC3)nn2)cc1 | 86.8% (inactive)
O=C(Nc1cccnc1)c1ccc2ccc3ccc(C(=O)Nc4cccnc4)nc3c2n1 | -1.83% (active)
COc1ccc(-c2c3c(nc4n[nH]c(-c5ccc(Cl)cc5)c24)-c2ccccc2C(=O)C3=O)cc1 | -9.02% (active)
Cn1cc(-c2nn3cc(-c4ccncc4)nc3s2)c2cc(Br)ccc21 | 74.9% (inactive)
O=S(=O)(Cc1ccccc1)c1nc2ccccc2s1 | 76.8% (inactive)
N#Cc1cnc(NCCc2ccncc2)nc1-n1cnc2ccccc21 | 74.2% (inactive)
